Screening data as filed in PubChem.
Cycloheximide cs – counter-screen for Shiga toxin inhibitors: cycloheximide protein synthesis inhibition; cell reporter, cycloheximide protein synthesis inhibition counterscreen; max response, %; 300,000 compounds, 12% hits; in the data active = max response mostly above about 13%, no sharp cut-off; inactive = mostly below about 14%; note: read at 38.3 µM for the half of the compounds with a filed dose; 0% is about no effect
Sm TGR block – inhibitors of Schistosoma mansoni thioredoxin glutathione reductase | Q962Y6 | purified TGR, DTNB reduction, TNB absorbance 405 nm | Potency, µM (top dose mostly 114 µM), for inactives: at the highest dose activity change, negative = inhibition, actives largely listed as inhibitors | 360,000 compounds, 3% hits | AID 485364; note: potency is the fitted concentration of half-maximal effect; % is set by controls: 0 for no effect and ±100 for the full control effect; nearly all actives have a fitted effect of over 60% in size
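TGR 20 nM + NADPH 100 uM (dispensed conc.), cpd preinc 15 min RT; start with NADPH (500 uM addition) then DTNB (15 mM addition). Kinetic TNB absorbance, 405 nm filter. Four-parameter Hill fit across titration.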
Shiga toxin inh – Shiga toxin inhibition. Vero cells, Shiga toxin protein synthesis inhibition reporter. inhibition, % at 38.7 µM. 290,000 compounds, 9.2% hits. AID 2315; in the data active = inhibition mostly above about 28%, no sharp cut-off; inactive = mostly below about 43%; note: 0% is about no effect
Pf growth 96h – P. falciparum growth inhibition at 96 hour, primary screen for plastid delayed-death inhibitors | AID 504834 | Potency, µM (series often up to 28.7 µM), inactives show top-dose activity change, negative = inhibition, most hits filed as inhibitors | 320,000 compounds, 6.9% hits | P. falciparum luciferase reporter growth, 96 h; note: potency is the fitted concentration of half-maximal effect; % is set by controls: 0 for no effect and ±100 for the full control effect
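96 h incubation, 37 C, 5% CO2, of luciferase-reporter P. falciparum-infected RBCs (2% hematocrit, 0.05% parasitemia final) with test compounds; endpoint luminescence.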
Pf growth 48h – P. falciparum growth inhibition at 48 hours (one generation). P. falciparum luciferase growth in erythrocytes, 48 h. 310,000 compounds, 5.9% hits. Potency, µM (top dose mostly 28.7 µM), for inactives: at the top dose activity change, negative = inhibition, hits mostly inhibitors; note: potency is the fitted concentration of half-maximal effect; % is set by controls: 0 for no effect and ±100 for the full control effect
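Luminescence readout; reporter = integrated firefly luciferase in P. falciparum. RBC culture at 2% hematocrit, 0.1% parasitemia final, 37 C/5% CO2; decreased signal taken as growth inhibition.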
NS1 function inh – inhibitors of influenza NS1 protein function; 270,000 compounds, 0.4% hits; Potency, µM (titrated, usually from 46.1 µM), for inactives: at the top dose activity, positive = more growth; calls by dose curve; note: potency is the fitted concentration of half-maximal effect; actives are rising curves; nearly all actives have a fitted effect of over 50% in size
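Recovery from NS1-induced slow growth read by OD600 in budding yeast switched to galactose assay medium (pH 6.0, -URA) at 1:100 dilution. Compound 23 nl per well; the matching strain lacking NS1 serves as control.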
Numbers without * were called inactive. The list is not random: actives were taken first. Their share in the collection is about 21%. Unless noted, calls come from the whole dose curve; as a rule, active = well fitted curve in the direction sought with a large enough effect; inconclusive = small, poorly fitted or top-dose-only effect, or another doubt; inactive = no such curve, though single readings can be large; an effect the other way counts as inactive or inconclusive.

CCOC(=O)N1CCN(C(=O)COC(=O)c2ccc(S(=O)(=O)N(CC)CC)cc2)CC1 was read as Sm TGR block -1%, Pf growth 96h 21% and Pf growth 48h 23%.
CC(C)C[C@@]12C(=O)N(c3cccc(Br)c3)C(=O)N1[C@H](c1ccc(F)cc1)[C@@H]1C(=O)N(C3CCCCC3)C(=O)[C@@H]12 was read as Sm TGR block 5%, Pf growth 96h inconclusive and Pf growth 48h 1.9µM*.
`CN(C)C(=O)C(Sc1ccc(S(=O)(=O)N2CCCC2)cn1)c1ccccc1` (centres undefined) gave Sm TGR block 0%, Pf growth 96h inconclusive and Pf growth 48h 15µM*.
For Cc1cccc(C)c1NC(=O)CN1C(=O)S/C(=C\c2cccn2C)C1=O the results were Cycloheximide cs 8, Sm TGR block 2%, Shiga toxin inh 12, Pf growth 96h 66%, Pf growth 48h 3% and NS1 function inh 9%.
`C/C(=N/NS(=O)(=O)c1ccc(C)cc1C)c1c[nH]c2ccccc12` gave Cycloheximide cs -1, Sm TGR block 3%, Shiga toxin inh -11, Pf growth 96h -25%, Pf growth 48h 10% and NS1 function inh -7%.
For COc1ccc(/C=N\NC(=O)c2ccccc2F)cc1COc1ccc(F)cc1 the results were Cycloheximide cs 2, Sm TGR block -21%, Shiga toxin inh 2, Pf growth 96h inconclusive, Pf growth 48h 4% and NS1 function inh -3%.
Screening COCCNC(=O)NC(=O)CSc1nc(C)c(C)c(C)n1 returned Cycloheximide cs 13, Sm TGR block inconclusive, Shiga toxin inh -9, Pf growth 96h 14% and Pf growth 48h -17%.
c1ccc(Cn2c(-c3ccccc3)c[n+]3c2SCCC3)cc1 was read as Cycloheximide cs -1, Sm TGR block 7%, Shiga toxin inh -11, Pf growth 96h inconclusive, Pf growth 48h 1µM* and NS1 function inh 4%.
COC(=O)C1=CN(c2cccc(C)c2)C=C(C(=O)OC)C1c1cc(OC)c(O)c([N+](=O)[O-])c1 was read as Cycloheximide cs 5, Sm TGR block 2%, Shiga toxin inh -14, Pf growth 96h inconclusive, Pf growth 48h 8.3µM* and NS1 function inh 24%.
`O=C(O)CCC(=O)NCCn1c(-c2ccccc2)csc1=Nc1ccccc1` gave Cycloheximide cs 19*, Sm TGR block -12%, Shiga toxin inh 49, Pf growth 96h inconclusive, Pf growth 48h -8% and NS1 function inh -10%.
Screening CCCN1C(=O)/C(=C/c2ccc(C)s2)SC1=Nc1ccc(OC)cc1 returned Cycloheximide cs 2, Sm TGR block 8%, Shiga toxin inh -18, Pf growth 96h inconclusive, Pf growth 48h -26% and NS1 function inh -13%.
`C1CCC(Nc2nc3nonc3nc2N2CCSCC2)C1` gave Cycloheximide cs -2, Sm TGR block 5%, Shiga toxin inh -13, Pf growth 96h 4%, Pf growth 48h inconclusive and NS1 function inh 6%.
`CC(CN1CCOCC1)OC(=O)c1ccccc1Cl` (centres undefined) gave Cycloheximide cs 10*, Sm TGR block -10%, Shiga toxin inh 9, Pf growth 96h inconclusive, Pf growth 48h 8% and NS1 function inh 15%.
`O=C(OCc1cc(=O)n2nc(-c3cccs3)sc2n1)c1ccccc1Cl` gave Sm TGR block 0%.
Cc1ccc(OCC(=O)Nc2ccc3nn(-c4ccc(Cl)cc4)nc3c2)cc1 was read as Sm TGR block -2%.
COc1cc2c(cc1OC)C(COc1ccc3c(C)cc(=O)oc3c1)N(C(=O)Cc1ccccc1)CC2 (centres undefined) was read as Sm TGR block 3%.
`CCCCCOC(=O)c1[nH]c2c(c1C)C(=O)C(C(=O)OC)C(C)C2` (centres undefined) gave Cycloheximide cs 26*, Sm TGR block -18%, Shiga toxin inh 38 and NS1 function inh -32%.
`COc1cc2c(cc1OC)C(NC(=O)C(F)(F)F)C/C2=N\O` (centres undefined) gave Cycloheximide cs -9, Sm TGR block 2%, Shiga toxin inh -15, Pf growth 96h 13% and Pf growth 48h 13µM*.
For CCN(CC)CCN1c2ccccc2Sc2ccccc21 the results were Cycloheximide cs -4, Sm TGR block -5%, Shiga toxin inh -11, Pf growth 96h 69%, Pf growth 48h inconclusive and NS1 function inh 1%.
Screening O=C(O)c1[nH]c2c([N+](=O)[O-])cc([N+](=O)[O-])cc2c1C(=O)O returned NS1 function inh -6%.
O=S(=O)(/C(=C/c1ccc(C(F)(F)F)cc1)c1nc2ccccc2[nH]1)c1ccccc1 was read as Cycloheximide cs -2, Sm TGR block 18µM*, Shiga toxin inh -6, Pf growth 96h 1.7µM*, Pf growth 48h 4.1µM* and NS1 function inh -16%.
CC(=O)c1cccc(CN2CCCC(C(=O)Nc3cccc(-n4cccn4)c3)C2)c1 (centres undefined) was read as Cycloheximide cs -2, Sm TGR block -25%, Shiga toxin inh -2, Pf growth 96h 23%, Pf growth 48h inconclusive and NS1 function inh 8%.
